Assay results as given in the supplement of paper PMC6555819.

The sequences below were run on VDR:RXRa (NR concentration 270 nM, RXRa partner concentration 90 nM) (assay: PBM binding z-score (relative to random genomic background probes); higher = stronger binding; sequences stand for … in GC…GCGATTGACAGCGTAGAATGAAGG).
Method: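 Protein-binding microarray (Agilent 4x180K custom design, double-stranded 60-nt probes: 5' GC cap, 34-nt variable region, 24-nt constant primer region; full probe sequence given). Purified or IVT nuclear receptor:RXRα heterodimers (3:1 NR:RXRα, mostly 270:90 nM) or homodimers were incubated for 1 h in PBS with 2% milk and no ligand, then detected with Alexa488 antibodies. Fluorescence from o1-orientation probes (~5 replicates averaged) was converted to z-scores against 500 random hg19 background probes. Variable regions are seed direct-repeat (DR0–DR5) sites, all their single-nucleotide variants and half-site ablations.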

| Sequence | PBM binding z-score |
| --- | --- |
| AGAACGAGGGCAGTGAGTTGATAGCACGGGTGGC | 3.91 |
| CGAACTAGGTCATCCTGGACAGTGAATACATTGA | 2.56 |
| CTTGCTAGGTCATGGTCAGCTAATCTACAGTATG | 1.59 |
| AGAATGAGGTTGAGATCAGGGAAACAGAATACAT | 0.141 |
| TAGCCTAGGTGAGATCGGGCCAGTATACGCTATA | -0.592 |
| AGTCACAGTTCAGGACGAGGTAACGTAAAGCACG | 1.12 |
| CCTTACGGTTCACGAGGTTATAGCACGACGAGCG | 4.12 |
| GGAACGAGGGCATGTTGATAGCAGAGTTTGATGG | 0.929 |
| GCTCGGAGGACAAGGTCCGAGCTTTGTCCGTAGA | -0.684 |
| CCTGCTAGGTCATAGTCAGCTAATCTACAGTATG | 1.28 |
| TCTTGTAGATCAATAGAGGTCAAGAAAGTGCGCT | 4.77 |
| CGTCCAAGGTCAATACTAGGTCAGTGAAAGCATT | 4.63 |
| AGAATGAGGTTAAGATCGGGGAAACAGAATACAT | 1.18 |
| TCTTTTAGATCAGCAGGTTAAGAAAGCTGGCCAA | 0.691 |
| ATCTCTAGGTAACAAAGTTCAGTGAATGCCGAAC | 3.18 |
| ATCACTAGGTAAAAGTTCAGTGAATCCCGAGGAT | 1.34 |
| TCATATAAGTAAATGCTAGGTGAAAGTCCGATCT | 0.889 |
| AGAATGAGGGTAAGATCAGGGAAACAGAATACAT | -0.0914 |
| GCTAGTTGGTCAGTATAAGGTCACACACCGGTCG | 3.24 |
| TCTGCTAGGTCAGTTGGTCAGCTGACGAGCTGCC | -0.0967 |

| Sequence | PBM binding z-score |
| --- | --- |
| TCTAGTTGGTCAAAGGTCACACAGTCGAAATGCG | 5.68 |
| TTTAGCAGGCCAGAGGGTCACTCAAGAGGTACGG | 1.55 |
| ACTATTAGTTGAGACGAGGGCAACCGTTAGGTTG | 0.546 |
| ATATGTAGGATAAGGGTCATTCAGGTTGGTTCGC | 5.49 |
| ATATGTTGGTTAAGGGTCATTCAGGTTGGTTCGC | 5.55 |
| GCTTGTATATCAAGGTTAAGAAAGACTAAGCTAA | 0.325 |
| GATACATGGTCAAGGCCAGAGTACGCGTATTGAT | -0.256 |
| ATCTCTAGGTAACCAAGTTCAGTGACTGCCGAAC | 4.15 |
| TCTTGTATATCAATAGAGGTTAAGAAAGTGCGCT | 2.14 |
| ATATGTCGGTTACATCCGGGTCATTCAGGCTATG | 3.53 |
| CCGACTCGGGCAAGGTTACCATAACGCACAGCCA | -0.103 |
| CGTCCAAGGTCAAACGTCAGTGAAGAGATGACGG | 4.37 |
| TCTAGCAGGCCAGAGGGTCACTCTAGAGGTACGG | 0.978 |
| GCAGCTAGGTCAACTGATGGTCAGCTAAAGCTCG | 1.19 |
| GCGACAGGGGCAAAGCAGGTTACCATAAGGTTGG | 0.898 |
| GCAAGCAGGCCATTTGGGTCACTCAATGACGGGC | 0.865 |
| TCTTGTAGATCAACAAGAGGTTAAGAAAGATCGA | 1.08 |
| CGAACTAGGTCAGACCAGGACAGTGAAGGATGAT | 1.03 |
| TCTTGTAGATCTATAGAGGTTAAGAAAGTGCGCT | 1.65 |
| TAGCCTAGGTCATTGGGCCAGTATGGTACGCATC | 2 |
